A short description of assay [1]: antimalarial activity against Dd2 strain (AID 2302;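 active = growth inhibition above 50% at the single 2 µM test dose, taken to imply half-maximal potency below 2 µM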;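 also: 0% = DMSO untreated growth and 100% = chloroquine plus artemisinin killed control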). To be noted: P. falciparum Dd2 in RBCs, LDH growth readout, 72 h; at 2 µM; active compounds read high.
The nature of assay [2]: human hepatoma cell viability loss – ATP luminescence, cytotoxicity control for P. falciparum antimalarial project, primary screen (AID 2303;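 active = inhibition above 50%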;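 also: 0% = DMSO wells and 100% = digitonin-killed cells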). The following applies: HepG2 viability, 24-48 h, at 10 µM, active compounds read high.
The target of assay [3] is L-lactate dehydrogenase (Plasmodium falciparum (isolate CDC / Honduras)) (UniProt Q27743). As to the kind of experiment: PfLDH activity inhibition – cell lysate, 3D7 strain, counter-screen for P. falciparum growth inhibition project (AID 2304).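 Also: 0% = vehicle and 100% = reference inhibitor.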 To be noted: P. falciparum 3D7 crude extract, LDH APAD/NBT absorbance; at 2 µM; active compounds read high. Background: The purpose of a counterscreen is to sort out artefacts and off-target activity.
L-lactate dehydrogenase (Plasmodium falciparum (isolate CDC / Honduras)), sequence (Q27743 whole entry, looked up): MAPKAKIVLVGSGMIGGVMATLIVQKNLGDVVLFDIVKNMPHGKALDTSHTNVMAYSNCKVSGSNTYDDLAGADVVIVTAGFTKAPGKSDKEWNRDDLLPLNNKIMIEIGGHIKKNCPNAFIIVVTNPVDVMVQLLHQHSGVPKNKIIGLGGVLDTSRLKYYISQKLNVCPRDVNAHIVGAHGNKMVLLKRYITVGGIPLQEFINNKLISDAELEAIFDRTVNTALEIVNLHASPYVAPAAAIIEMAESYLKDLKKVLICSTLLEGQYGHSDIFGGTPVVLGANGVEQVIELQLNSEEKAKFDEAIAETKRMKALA

Assay [4] is described as follows: inhibition of 3D7 malaria parasite growth – strain 3D7 (AID 2306).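 Also: 0% = DMSO wells and 100% = chloroquine plus artemisinin control wells.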 To be noted: P. falciparum 3D7 erythrocytic growth, LDH absorbance, 72 h; at 2 µM; active compounds read high.
Assay [5] has as its target Calcium-dependent protein kinase 1 (Plasmodium falciparum (isolate 3D7)) (UniProt P62344). As to the kind of experiment: PfCDPK1 kinase inhibitors, biochemical, TCAMS library (AID 1159585; cut-off not given, nearly all actives have IC50 up to about 0.98 µM;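 also: inhibitors leave more ATP so luminescence rises with inhibition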). To be noted: recombinant PfCDPK1, Kinase-Glo ATP depletion luminescence. For orientation: In Kinase-Glo more light means more ATP remaining.
The target of assay [6] is Plasmodium falciparum protein kinase 6 (PK6, PF3D7_1337100) (UniProt Q8IDW1). As to the kind of experiment: PfPK6 kinase inhibitors, biochemical, TCAMS library (AID 1159586). To be noted: recombinant PfPK6, Kinase-Glo ATP depletion luminescence.
Plasmodium falciparum protein kinase 6 (PK6, PF3D7_1337100), sequence (Q8IDW1 1-305): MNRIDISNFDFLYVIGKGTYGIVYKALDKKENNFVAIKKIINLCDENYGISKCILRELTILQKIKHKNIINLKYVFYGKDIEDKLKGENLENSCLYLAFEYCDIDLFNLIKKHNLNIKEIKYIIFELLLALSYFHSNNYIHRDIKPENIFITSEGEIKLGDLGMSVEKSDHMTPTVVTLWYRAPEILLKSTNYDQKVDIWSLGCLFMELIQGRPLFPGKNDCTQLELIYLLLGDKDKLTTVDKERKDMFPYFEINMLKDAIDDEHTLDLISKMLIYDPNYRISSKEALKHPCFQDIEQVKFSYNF
In assay [7] the target is Protein kinase 7 (PK7), Plasmodium falciparum 3D7 (PF3D7_0213400) (UniProt Q7YTF7). Kind of assay: inhibition of Plasmodium PK7 catalytic activity – biochemical, TCAMS antimalarial set, Kinase-Glo luminescence (AID 1159587). The following applies: recombinant PfPK7, Kinase-Glo ATP depletion luminescence.
Protein kinase 7 (PK7), Plasmodium falciparum 3D7 (PF3D7_0213400), sequence (Q7YTF7 1-343): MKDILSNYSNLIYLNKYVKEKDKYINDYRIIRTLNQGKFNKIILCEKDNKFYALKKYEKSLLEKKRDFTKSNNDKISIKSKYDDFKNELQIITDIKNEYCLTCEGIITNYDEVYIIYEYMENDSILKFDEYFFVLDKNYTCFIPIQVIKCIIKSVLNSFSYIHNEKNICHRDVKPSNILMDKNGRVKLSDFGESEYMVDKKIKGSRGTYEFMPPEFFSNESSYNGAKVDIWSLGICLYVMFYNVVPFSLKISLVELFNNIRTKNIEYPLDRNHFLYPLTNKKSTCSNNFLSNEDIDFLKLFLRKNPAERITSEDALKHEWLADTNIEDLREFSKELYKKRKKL
Assay [8] addresses Calcium-dependent protein kinase 4 (Plasmodium falciparum (isolate 3D7)) (UniProt Q8IBS5). As to the kind of experiment: PfCDPK4 kinase inhibitors, biochemical, TCAMS library (AID 1159588; cut-off not given, nearly all actives have IC50 up to about 0.91 µM). To be noted: recombinant PfCDPK4, Kinase-Glo ATP depletion luminescence.

For orientation: inhibition means the drop in the measured response relative to a control, in per cent.

A number with no mark means an inactive call. For part of these data: Results with a measured potency or affinity are listed apart. The source made the active and inactive calls. Unless noted, no rule for the calls is given here.

Calcium-dependent protein kinase 4 (Plasmodium falciparum (isolate 3D7)), sequence (Q8IBS5 whole entry, looked up): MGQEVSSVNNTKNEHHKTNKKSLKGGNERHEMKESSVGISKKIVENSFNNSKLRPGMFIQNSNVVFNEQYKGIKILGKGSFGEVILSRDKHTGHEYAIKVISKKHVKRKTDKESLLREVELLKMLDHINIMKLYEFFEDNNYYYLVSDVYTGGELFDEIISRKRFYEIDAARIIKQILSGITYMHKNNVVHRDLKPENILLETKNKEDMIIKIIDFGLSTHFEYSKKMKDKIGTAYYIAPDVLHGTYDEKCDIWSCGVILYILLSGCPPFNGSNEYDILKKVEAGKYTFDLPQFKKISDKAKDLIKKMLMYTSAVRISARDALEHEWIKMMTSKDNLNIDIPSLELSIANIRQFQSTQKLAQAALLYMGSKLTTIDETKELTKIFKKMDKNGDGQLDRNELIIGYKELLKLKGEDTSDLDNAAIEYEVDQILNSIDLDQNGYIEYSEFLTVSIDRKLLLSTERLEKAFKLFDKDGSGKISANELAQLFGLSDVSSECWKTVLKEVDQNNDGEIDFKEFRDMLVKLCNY
Calcium-dependent protein kinase 1 (Plasmodium falciparum (isolate 3D7)), sequence (P62344 whole entry, looked up): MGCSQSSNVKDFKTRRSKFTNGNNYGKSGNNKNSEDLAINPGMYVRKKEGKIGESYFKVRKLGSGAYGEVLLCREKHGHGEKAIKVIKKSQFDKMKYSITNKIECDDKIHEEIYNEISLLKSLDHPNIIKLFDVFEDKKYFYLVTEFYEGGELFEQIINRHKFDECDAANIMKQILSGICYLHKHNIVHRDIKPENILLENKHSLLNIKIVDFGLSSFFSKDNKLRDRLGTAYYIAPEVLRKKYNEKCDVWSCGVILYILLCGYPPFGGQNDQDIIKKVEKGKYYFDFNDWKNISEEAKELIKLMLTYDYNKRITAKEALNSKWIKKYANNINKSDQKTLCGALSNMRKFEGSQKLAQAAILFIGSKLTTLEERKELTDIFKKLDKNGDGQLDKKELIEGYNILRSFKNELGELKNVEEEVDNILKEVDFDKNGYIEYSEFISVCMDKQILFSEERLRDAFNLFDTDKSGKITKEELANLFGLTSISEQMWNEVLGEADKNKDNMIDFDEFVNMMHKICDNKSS

Consider `CC[C@H](C)CNC(=O)c1ccc(-c2cccc(CN3CCC(N4CCCC4)CC3)c2)nc1`, for which the growth inhibition in assay [1] is 7%; in assay [4], 91% (active). The values for the inhibition in assay [2] and in assay [3] were -1% and -7%, respectively. The result in assay [5], in assay [6], in assay [7] and in assay [8] was inactive.
For `COc1ccc(CNCCc2cccs2)cc1-c1ccc(S(=O)(=O)NCCN2CCCC2)s1`, the growth inhibition in assay [1] was 21%; in assay [4] it was 99% (active). Besides, the results for the inhibition in assay [2] and in assay [3] were 41% and 2%, respectively. In addition, the result in assay [5], in assay [6], in assay [7] and in assay [8] was inactive.
Turning to `Oc1cc(Nc2ccnc3cc(-c4ccc(CN5CCCCC5)o4)ccc23)c(Cl)cc1F`, the growth inhibition in assay [1] is 81% (active); in assay [4], 101% (active). In addition, the inhibition in assay [2] was 30%; in assay [3] it was 5%. For the same compound, the result in assay [5], in assay [6], in assay [7] and in assay [8] was inactive.

Values taken from PubChem BioAssay.
